Source: PubChem BioAssay (National Center for Advancing Translational Sciences (NCATS))
Vaccinia mCherry: inhibitors of vaccinia virus infection (mCherry reporter signal); actives 0.63% (n = 310,000); Vaccinia virus mCherry reporter infection, fluorescence; Potency, µM (highest dose often 36.5 µM), actives largely listed as inhibitors; calls by dose curve; tested in A549 cells; further: nearly all actives have a fitted effect of over 35% in size
Sm TGR inh: S. mansoni TGR enzyme inhibition; Q962Y6; purified TGR, DTNB reduction, TNB absorbance 405 nm; Potency, µM (top dose mostly 114 µM), actives largely listed as inhibitors; actives 3% (n = 360,000); further: nearly all actives have a fitted effect of over 60% in size
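TGR 20 nM + NADPH 100 uM (dispensed conc.), cpd preinc 15 min RT; start with NADPH (500 uM addition) then DTNB (15 mM addition). Kinetic TNB absorbance, 405 nm filter. Four-parameter Hill fit across titration.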
HCV inhibitor: HCV inhibition. actives 3.4% (n = 340,000). Potency, µM (series often up to 41.8 µM), actives largely listed as inhibitors. Huh7.5.1 HCVcc-Cre infection, luciferase reporter, 44 h. AID 651820
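Infectious HCV cell culture screen: compound-treated cells (1,000/well, pre-plated 4 h) are infected with HCVcc-Cre at roughly 0.5 moi and grown 44 h. Infection is quantified by luciferase signal after 15 min substrate incubation at room temperature.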
HCMV antiviral: inhibitors of human cytomegalovirus; actives 4.5% (n = 410,000); HFF cells, HCMV-luciferase reporter, 72 h; hits give low values; AID 1259415; activity change, negative = inhibition, % at 57.5 µM; in the data active means activity change below about -60%; inconclusive means no clear call, values can overlap the other calls; inactive means above about -39%
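Two-dose cell screen: HFF monolayers treated with compounds and infected with luciferase-expressing HCMV at 1 PFU/cell, 72 h at 37C, then lysed for luciferase measurement.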
VACV Venus inh: inhibitors of vaccinia virus (Venus reporter); Vaccinia virus Venus reporter expression, fluorescence; Potency, µM (doses to about 36.5 µM), most hits filed as inhibitors; actives 0.46% (n = 330,000); calls by dose curve; tested in A549 cells; further: nearly all actives have a fitted effect of over 30% in size
FMDV inh: antivirals against foot and mouth disease virus; actives 1.2% (n = 410,000); FMDV antiviral cell-based qHTS; Potency, µM (highest dose often 57.9 µM), hits mostly inhibitors; calls by dose curve; tested in HEK293T cells; further: read-out not given here; nearly all actives have a fitted effect of over 45% in size
Hits are given with their value; [ ] = remark or other dose. In the library only some 9.3% were active in any assay of this set; here they are far more common. Unless noted, the call rests on the fitted dose curve; in most records, active means well fitted curve in the direction sought with a large enough effect; inconclusive means small, poorly fitted or top-dose-only effect, or another doubt; inactive means no such curve, though single readings can be large; an effect the other way counts as inactive or inconclusive.

For Cc1ccc(N2CCN(C(=O)C3CCCN(c4ncnc5c4nc4n5CCCCC4)C3)CC2)c(C)c1 (centres undefined) the results were Sm TGR inh inactive, HCV inhibitor inactive, HCMV antiviral inactive and FMDV inh inconclusive.
Screening CCCN1C(=O)c2[nH]nc(-c3ccccc3O)c2C1c1ccc(OCc2ccccc2)c(OC)c1 (centres undefined) returned Vaccinia mCherry inconclusive, Sm TGR inh inactive, HCMV antiviral -84, VACV Venus inh inactive and FMDV inh inconclusive.
Screening S=C(NCc1cccnc1)Nc1cccc2ccccc12 returned Vaccinia mCherry inactive, Sm TGR inh 31.6µM, HCV inhibitor inactive, HCMV antiviral inactive, VACV Venus inh inactive and FMDV inh inactive.
`COc1cc(OC)c2c(-c3cccc(-c4ccc(C(C)=O)cc4)c3)cc(=O)oc2c1` gave Vaccinia mCherry inactive, HCV inhibitor inconclusive, VACV Venus inh inactive and FMDV inh inactive.
O=C(c1cc2ccccc2o1)N1CCN(S(=O)(=O)/C=C/c2ccccc2)CC1 was read as Vaccinia mCherry inactive, Sm TGR inh inactive, HCV inhibitor inconclusive, HCMV antiviral inactive, VACV Venus inh inactive and FMDV inh inconclusive.
CCN1CCN(c2cc(N3CCCC3)c([N+](=O)[O-])cc2F)CC1 was read as Vaccinia mCherry inconclusive, Sm TGR inh inactive, HCV inhibitor inconclusive, HCMV antiviral inactive, VACV Venus inh inactive and FMDV inh inactive.
Screening Cc1ccc(S[C@@H](CCN2CC[C@H](NC(=O)OCc3ccccc3)CCC2=O)c2ccccc2)cc1 returned Vaccinia mCherry inactive, Sm TGR inh inactive, HCV inhibitor 13µM, HCMV antiviral inconclusive, VACV Venus inh inactive and FMDV inh inactive.
Cc1cc(NC(=O)c2ccc(F)cc2)n(-c2ccccc2)n1 was read as Vaccinia mCherry inactive, Sm TGR inh inactive, HCV inhibitor inactive, HCMV antiviral inactive, VACV Venus inh inactive and FMDV inh inactive.
`COc1cc2c(cc1OC)CN(c1ccc3ccccc3n1)CC2` gave Vaccinia mCherry inconclusive, Sm TGR inh inactive, HCV inhibitor 13µM, HCMV antiviral inactive, VACV Venus inh inconclusive and FMDV inh inactive.
Screening CC(=O)N1c2ccccc2C2CCCC[C@@H]21 (some centres undefined) returned Vaccinia mCherry inactive, Sm TGR inh inactive, HCV inhibitor inactive, HCMV antiviral inactive, VACV Venus inh inactive and FMDV inh inactive.
CCCSP1(=S)NCCCO1 (centres undefined) was read as Sm TGR inh inactive, HCV inhibitor inactive, HCMV antiviral -101.0, VACV Venus inh inactive and FMDV inh inactive.
Screening CN1CCC(=C2c3ccccc3Sc3ccccc32)CC1 returned Vaccinia mCherry inconclusive, HCV inhibitor 10µM, HCMV antiviral inactive, VACV Venus inh inconclusive and FMDV inh inconclusive.
Screening C#CC(=O)N(c1ccc(OC)cc1OC)C(C(=O)NC1CCCC1)c1cccs1 (centres undefined) returned Vaccinia mCherry 10µM, Sm TGR inh 1.58µM, HCV inhibitor 1.26µM, HCMV antiviral -99.5, VACV Venus inh 10µM and FMDV inh inconclusive.
`O=P(O)(COc1ccccc1)COc1ccccc1` gave Sm TGR inh inactive, HCV inhibitor inactive, HCMV antiviral inactive and FMDV inh inactive.
Screening O=C(Nc1ccc(OC(F)F)c(Cl)c1)C(c1ccccc1)c1ccccc1 returned Sm TGR inh inactive, HCV inhibitor inconclusive, HCMV antiviral inactive and FMDV inh 39.8µM.
CN(C)C(=O)C[n+]1ccc(C(N)=O)cc1 was read as Sm TGR inh inactive, HCV inhibitor inactive, HCMV antiviral inactive and FMDV inh inactive.
For COc1ccc(/C=C/C(=O)NCCSCc2ccco2)cc1OC the results were Sm TGR inh 10µM, HCV inhibitor inactive, HCMV antiviral inactive and FMDV inh inactive.
For N#CC(C#N)=Cc1cn(-c2ncc(C(F)(F)F)cc2Cl)c2ccccc12 the results were Sm TGR inh 7.1µM, HCV inhibitor inactive, HCMV antiviral inactive, VACV Venus inh inactive and FMDV inh inactive.
`CCCn1nc(C(=O)Nc2nc3ccccc3[nH]2)c2ccccc2c1=O` gave Vaccinia mCherry inactive, Sm TGR inh inactive, HCV inhibitor inconclusive, HCMV antiviral inactive, VACV Venus inh inactive and FMDV inh inactive.
`O=C(O)c1ccc(N/N=C/c2ccc(-c3ccccc3)cc2)cc1` gave Vaccinia mCherry inconclusive, Sm TGR inh inactive, HCV inhibitor inconclusive, HCMV antiviral inactive, VACV Venus inh inconclusive and FMDV inh inconclusive.
Screening CN(C(=O)c1ccc(F)cc1)c1ccccc1C(=O)NCc1ccccc1 returned Vaccinia mCherry inactive, Sm TGR inh inactive, HCV inhibitor inactive, HCMV antiviral inactive, VACV Venus inh inactive and FMDV inh inactive.
`CCOC(=O)c1ccc(NC(=S)NCCc2ccc(F)cc2)cc1` gave Vaccinia mCherry inactive, Sm TGR inh inactive, HCV inhibitor 11µM, HCMV antiviral inactive, VACV Venus inh inactive and FMDV inh inconclusive.
For O=C(Cn1c(=O)n(CC2CS2)c2ccccc21)N1CCCCCC1 (centres undefined) the results were Vaccinia mCherry inactive, HCV inhibitor inactive, HCMV antiviral -70, VACV Venus inh inactive and FMDV inh inactive.
For Cc1nc(Nc2ccc(Cl)cc2)c2nnn(Cc3ccccc3)c2n1 the results were Vaccinia mCherry inactive, Sm TGR inh inactive, HCV inhibitor 31.6µM, HCMV antiviral inactive, VACV Venus inh inactive and FMDV inh inactive.
Screening Cc1cccc(C)c1OCc1cc(C(=O)NC2CCC2)no1 returned Sm TGR inh inactive, HCV inhibitor inconclusive, HCMV antiviral inactive and FMDV inh inactive.
`CCOC(=O)CNC(=O)c1cc(C)oc1C` gave Sm TGR inh 35µM and HCV inhibitor inactive.
Screening C#CC(=O)N(c1cc(OC)ccc1OC)C(C(=O)NC1CCCC1)c1cccs1 (centres undefined) returned Vaccinia mCherry 11.2µM, Sm TGR inh inconclusive, VACV Venus inh 10µM and FMDV inh inconclusive.
COc1ccc(Cc2nnc(SC)n2-c2ccc(F)cc2)cc1OC was read as Vaccinia mCherry inactive, VACV Venus inh inactive and FMDV inh inactive.
For CCN(CC)c1ccc(-c2nc3cnccn3c2NC2CCCC2)cc1 the results were Sm TGR inh inactive, HCV inhibitor 32µM, HCMV antiviral inactive and FMDV inh inactive.
For COc1ccc(C(CNc2ccc(S(C)(=O)=O)cc2[N+](=O)[O-])N(C)C)cc1OC (centres undefined) the results were Vaccinia mCherry inactive, Sm TGR inh inactive, HCV inhibitor 4µM, HCMV antiviral inactive, VACV Venus inh inactive and FMDV inh inactive.
`N#CC1=C2SCN(Cc3ccco3)CN2C(=O)CC1c1ccc(Cl)cc1` (centres undefined) gave Sm TGR inh inactive, HCV inhibitor inactive, HCMV antiviral inactive and FMDV inh inactive.
